In the supplement of paper PMC11732987, “Enantioselective OTUD7B fragment discovery through chemoproteomics screening and high-throughput optimisation” (Communications Chemistry, 2025):

Legend:
Assay in all cases: log2 ratio of Biotin-Ahx-Ub-VS probe labelling (fragment/DMSO); higher = less target engagement (more negative = stronger competition), active = hit call of the paper (q ≤ 0.05, log2 ratio ≤ -1)
Details in all cases: compound concentration: 200 uM; treatment time: 3 h
ALG13 = molecular target: T1, ALG13 (UniProt Q9NP73)
T1 sequence (whole entry): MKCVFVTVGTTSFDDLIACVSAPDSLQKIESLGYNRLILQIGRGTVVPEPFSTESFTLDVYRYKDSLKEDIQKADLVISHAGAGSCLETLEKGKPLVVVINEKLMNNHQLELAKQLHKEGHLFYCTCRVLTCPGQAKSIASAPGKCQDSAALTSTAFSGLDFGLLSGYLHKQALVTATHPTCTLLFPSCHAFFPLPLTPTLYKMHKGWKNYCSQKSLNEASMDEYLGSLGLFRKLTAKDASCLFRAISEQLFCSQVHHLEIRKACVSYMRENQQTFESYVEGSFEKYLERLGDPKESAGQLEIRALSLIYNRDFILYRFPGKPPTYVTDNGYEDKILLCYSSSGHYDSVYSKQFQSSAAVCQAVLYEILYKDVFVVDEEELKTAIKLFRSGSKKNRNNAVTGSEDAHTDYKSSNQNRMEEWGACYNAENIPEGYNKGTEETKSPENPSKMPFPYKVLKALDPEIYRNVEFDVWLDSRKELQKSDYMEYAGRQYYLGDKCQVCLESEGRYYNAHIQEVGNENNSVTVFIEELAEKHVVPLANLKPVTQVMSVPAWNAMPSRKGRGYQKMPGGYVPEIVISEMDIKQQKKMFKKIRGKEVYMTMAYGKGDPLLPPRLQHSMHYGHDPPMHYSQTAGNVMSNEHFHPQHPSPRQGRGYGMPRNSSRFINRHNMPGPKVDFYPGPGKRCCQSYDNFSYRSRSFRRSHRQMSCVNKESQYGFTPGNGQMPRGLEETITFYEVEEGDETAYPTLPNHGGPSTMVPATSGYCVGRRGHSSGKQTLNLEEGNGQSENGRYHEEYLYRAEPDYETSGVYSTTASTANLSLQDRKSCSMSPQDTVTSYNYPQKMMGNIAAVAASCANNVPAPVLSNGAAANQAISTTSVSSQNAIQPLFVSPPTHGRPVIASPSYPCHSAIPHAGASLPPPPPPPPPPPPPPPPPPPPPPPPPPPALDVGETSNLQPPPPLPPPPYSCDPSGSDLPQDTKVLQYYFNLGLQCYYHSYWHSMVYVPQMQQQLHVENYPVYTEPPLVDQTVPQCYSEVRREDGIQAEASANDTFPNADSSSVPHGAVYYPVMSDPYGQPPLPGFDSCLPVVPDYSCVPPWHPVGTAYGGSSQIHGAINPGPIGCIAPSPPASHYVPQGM
How it was run: (§1)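 Each value is an average log2 ratio of fragment to vehicle, tested by unpaired t-test. The underlying Spectronaut label-free quantities were global-median-normalised, and only proteins with ≥2 unique peptides were included. Triplicate HEK293T lysate samples (495 µg) were exposed to fragment at 200 µM or vehicle for 3 h, then to Biotin-Ahx-Ub-VS at 0.5 µM final for 1 h, before NeutrAvidin enrichment of labelled DUBs, LysC and trypsin digestion, and diaPASEF LC-MS/MS.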

ATXN3 = ATXN3 (UniProt P54252)
How it was run: as §1

BAP1 = molecular target: T2, BAP1 (UniProt Q92560)
T2 sequence (whole entry): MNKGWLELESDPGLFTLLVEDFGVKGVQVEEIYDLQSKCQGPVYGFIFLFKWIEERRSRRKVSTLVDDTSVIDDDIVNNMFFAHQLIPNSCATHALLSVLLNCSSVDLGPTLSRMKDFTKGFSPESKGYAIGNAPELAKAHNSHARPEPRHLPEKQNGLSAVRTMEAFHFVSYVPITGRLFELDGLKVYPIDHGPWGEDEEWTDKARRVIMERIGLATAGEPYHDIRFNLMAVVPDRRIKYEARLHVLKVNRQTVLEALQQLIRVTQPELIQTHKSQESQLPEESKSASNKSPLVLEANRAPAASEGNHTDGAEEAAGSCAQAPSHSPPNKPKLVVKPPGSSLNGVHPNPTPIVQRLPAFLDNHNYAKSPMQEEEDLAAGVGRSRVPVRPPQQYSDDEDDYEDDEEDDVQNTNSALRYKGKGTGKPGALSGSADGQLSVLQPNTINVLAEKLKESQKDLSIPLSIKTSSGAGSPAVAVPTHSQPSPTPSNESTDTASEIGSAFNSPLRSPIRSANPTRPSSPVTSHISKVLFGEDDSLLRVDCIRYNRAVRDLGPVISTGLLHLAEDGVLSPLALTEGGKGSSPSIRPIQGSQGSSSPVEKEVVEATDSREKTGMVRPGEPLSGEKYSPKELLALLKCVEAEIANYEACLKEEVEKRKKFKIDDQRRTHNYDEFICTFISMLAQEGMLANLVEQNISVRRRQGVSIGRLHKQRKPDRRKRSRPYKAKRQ
How it was run: as §1

EIF3F = EIF3F (UniProt O00303)
How it was run: as §1

EIF3H = EIF3H (UniProt O15372)
How it was run: as §1

FAM105A = molecular target: T3, FAM105A (UniProt Q9NUU6)
T3 sequence (whole entry): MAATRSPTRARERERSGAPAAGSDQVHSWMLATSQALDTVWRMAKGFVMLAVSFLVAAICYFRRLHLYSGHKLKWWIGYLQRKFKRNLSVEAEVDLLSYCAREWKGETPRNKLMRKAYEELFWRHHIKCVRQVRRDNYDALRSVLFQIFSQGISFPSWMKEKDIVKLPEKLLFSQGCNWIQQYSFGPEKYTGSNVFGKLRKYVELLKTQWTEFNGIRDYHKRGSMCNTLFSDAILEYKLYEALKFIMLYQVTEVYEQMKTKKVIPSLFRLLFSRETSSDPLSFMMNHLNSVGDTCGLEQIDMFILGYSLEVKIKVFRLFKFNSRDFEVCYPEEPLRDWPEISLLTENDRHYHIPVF
How it was run: as §1

OTUB1 = OTUB1 (UniProt Q96FW1)
How it was run: as §1

OTUD4 = molecular target: T4, OTUD4 (UniProt Q01804)
T4 sequence (whole entry): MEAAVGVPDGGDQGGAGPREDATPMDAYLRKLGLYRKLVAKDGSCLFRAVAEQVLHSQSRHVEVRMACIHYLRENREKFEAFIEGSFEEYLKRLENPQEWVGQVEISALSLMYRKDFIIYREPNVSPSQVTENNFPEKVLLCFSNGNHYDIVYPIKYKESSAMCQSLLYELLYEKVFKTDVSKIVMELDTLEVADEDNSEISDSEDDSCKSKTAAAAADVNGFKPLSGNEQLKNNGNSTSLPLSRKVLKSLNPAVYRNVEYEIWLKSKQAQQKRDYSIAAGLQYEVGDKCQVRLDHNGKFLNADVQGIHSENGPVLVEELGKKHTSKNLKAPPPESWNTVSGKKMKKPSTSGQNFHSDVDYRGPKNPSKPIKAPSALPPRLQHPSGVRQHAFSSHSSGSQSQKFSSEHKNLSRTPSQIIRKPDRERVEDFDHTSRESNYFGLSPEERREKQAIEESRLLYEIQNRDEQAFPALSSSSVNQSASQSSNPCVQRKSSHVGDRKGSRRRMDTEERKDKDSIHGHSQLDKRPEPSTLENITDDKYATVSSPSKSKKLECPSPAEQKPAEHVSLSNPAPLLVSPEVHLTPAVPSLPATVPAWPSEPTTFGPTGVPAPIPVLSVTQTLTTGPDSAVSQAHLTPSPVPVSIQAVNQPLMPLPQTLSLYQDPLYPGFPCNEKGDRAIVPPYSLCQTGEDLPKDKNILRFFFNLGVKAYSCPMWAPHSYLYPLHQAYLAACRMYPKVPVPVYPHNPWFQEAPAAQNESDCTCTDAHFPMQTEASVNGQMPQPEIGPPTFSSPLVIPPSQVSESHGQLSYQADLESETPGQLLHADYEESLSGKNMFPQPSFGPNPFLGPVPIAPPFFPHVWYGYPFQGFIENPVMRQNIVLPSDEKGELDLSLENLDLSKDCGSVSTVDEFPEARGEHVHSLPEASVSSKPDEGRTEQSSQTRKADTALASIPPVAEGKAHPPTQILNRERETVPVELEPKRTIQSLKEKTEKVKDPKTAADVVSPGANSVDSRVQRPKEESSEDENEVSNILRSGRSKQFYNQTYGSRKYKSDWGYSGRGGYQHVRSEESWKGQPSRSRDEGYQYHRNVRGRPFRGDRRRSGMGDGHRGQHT
How it was run: as §1

OTUD5 = molecular target: T5, OTUD5 (UniProt Q96G74)
T5 sequence (whole entry): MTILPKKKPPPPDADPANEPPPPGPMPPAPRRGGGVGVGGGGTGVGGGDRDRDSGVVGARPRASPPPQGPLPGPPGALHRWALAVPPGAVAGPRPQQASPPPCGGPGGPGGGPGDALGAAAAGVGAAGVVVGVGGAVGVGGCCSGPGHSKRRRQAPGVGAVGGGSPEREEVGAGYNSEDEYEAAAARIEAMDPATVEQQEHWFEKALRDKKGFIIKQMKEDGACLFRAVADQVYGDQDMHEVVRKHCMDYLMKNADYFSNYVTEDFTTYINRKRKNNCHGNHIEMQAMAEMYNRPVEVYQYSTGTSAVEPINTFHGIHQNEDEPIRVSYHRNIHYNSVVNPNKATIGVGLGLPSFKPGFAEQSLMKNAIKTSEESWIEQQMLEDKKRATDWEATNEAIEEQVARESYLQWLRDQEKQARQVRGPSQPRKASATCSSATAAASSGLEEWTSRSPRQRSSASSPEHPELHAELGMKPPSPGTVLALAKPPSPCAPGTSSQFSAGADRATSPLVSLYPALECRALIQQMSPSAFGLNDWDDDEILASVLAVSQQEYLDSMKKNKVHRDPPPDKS
How it was run: as §1

Measured: log2 ratio of Biotin-Ahx-Ub-VS probe labelling

EIF3H, sequence (O15372 whole entry): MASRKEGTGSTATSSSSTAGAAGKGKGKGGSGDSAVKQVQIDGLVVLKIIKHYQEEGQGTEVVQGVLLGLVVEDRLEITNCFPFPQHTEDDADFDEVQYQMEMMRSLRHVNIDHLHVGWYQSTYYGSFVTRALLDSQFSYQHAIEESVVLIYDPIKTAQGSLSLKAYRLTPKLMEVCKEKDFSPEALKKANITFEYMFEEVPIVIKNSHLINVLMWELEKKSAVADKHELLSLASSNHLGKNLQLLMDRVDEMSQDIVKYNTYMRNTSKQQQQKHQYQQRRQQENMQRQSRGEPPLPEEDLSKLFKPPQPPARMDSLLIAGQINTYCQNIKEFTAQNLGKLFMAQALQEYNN
EIF3F, sequence (O00303 whole entry): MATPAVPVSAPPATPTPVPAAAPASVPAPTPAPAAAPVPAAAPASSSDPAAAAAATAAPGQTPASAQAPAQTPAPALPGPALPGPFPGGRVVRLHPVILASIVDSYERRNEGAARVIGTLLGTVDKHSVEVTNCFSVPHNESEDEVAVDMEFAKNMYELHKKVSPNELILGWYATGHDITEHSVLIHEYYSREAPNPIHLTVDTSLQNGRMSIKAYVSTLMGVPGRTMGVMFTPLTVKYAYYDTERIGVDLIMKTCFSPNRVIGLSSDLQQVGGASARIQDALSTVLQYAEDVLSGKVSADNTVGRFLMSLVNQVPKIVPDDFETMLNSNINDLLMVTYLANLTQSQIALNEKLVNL
OTUB1, sequence (Q96FW1 whole entry): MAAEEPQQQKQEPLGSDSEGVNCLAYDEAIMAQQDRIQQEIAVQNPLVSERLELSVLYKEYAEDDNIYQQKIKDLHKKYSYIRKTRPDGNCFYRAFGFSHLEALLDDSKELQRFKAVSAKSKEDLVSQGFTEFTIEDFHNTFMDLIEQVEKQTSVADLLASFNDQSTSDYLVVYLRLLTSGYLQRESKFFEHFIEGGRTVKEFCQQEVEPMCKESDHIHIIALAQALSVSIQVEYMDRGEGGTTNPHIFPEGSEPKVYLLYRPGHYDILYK
ATXN3, sequence (P54252 whole entry): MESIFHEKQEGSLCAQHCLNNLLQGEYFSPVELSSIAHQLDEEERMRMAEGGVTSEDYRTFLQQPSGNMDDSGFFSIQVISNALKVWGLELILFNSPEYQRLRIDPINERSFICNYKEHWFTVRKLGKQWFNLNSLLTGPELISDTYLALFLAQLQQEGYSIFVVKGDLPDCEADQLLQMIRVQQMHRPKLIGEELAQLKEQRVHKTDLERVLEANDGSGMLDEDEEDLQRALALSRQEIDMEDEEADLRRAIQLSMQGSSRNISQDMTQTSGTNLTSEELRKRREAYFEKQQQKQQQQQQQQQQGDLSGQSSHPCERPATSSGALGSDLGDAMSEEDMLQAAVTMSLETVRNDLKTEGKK

N#Cc1ccc(Cl)cc1NC(=O)CCl
inactive: ALG13 -0.187 | ATXN3 -0.113 | EIF3F -0.13 | EIF3H 0.269 | FAM105A -0.217 | OTUB1 -0.265 | OTUD5 -0.589
active: BAP1 -4.1 | OTUD4 -1.18
